About 770 (0.77%) of roughly 100,000 compounds were called active. The entries come from a sample that favours actives as a whole. Values without a mark were called inactive. Cut-off read from the data, not from the text of the source: active = inhibition above about 50%; inactive = the rest.
Target: Gag-Pol polyprotein (Human immunodeficiency virus type 1 group M subtype B (isolate HXB2)) (UniProt P04585)
Assay: RNase H inhibition, HIV 1 Gag Pol polyprotein, FRET biochemical assay, screening (AID 372)
Settings: HIV-1 RT RNase H, FRET RNA/DNA substrate fluorescence; at 10 µM; hits give high values

Q: With `O=C1NC(=O)C(=Cc2cccn2-c2ccccc2)C(=O)N1` as the compound, how does the inhibition read?
A: 29%

Q: `O=C1c2ccc(-c3nc4ccccc4c(=O)o3)cc2C(=O)N1c1cccc(I)c1` was tested. Which inhibition did it give?
A: 0%

Q: How did the inhibition turn out when `CCN(CC)S(=O)(=O)c1ccc(C(C)(C)C)cc1` was run?
A: 15%

Q: With `COc1cc([N+](=O)[O-])ccc1-c1ccc(/C=C2/C(=O)N(c3ccc(C)cc3)N=C2C)o1` as the compound, how does the inhibition read?
A: 6%

Q: Which inhibition does the source give for `COc1ccc(/C=C(C(=O)O)/C(C)=C/C(=O)O)c(OC)c1` here?
A: 7%

Q: `O=C(Nc1c(C(=O)Nc2ccc(Br)cc2)cnn1-c1ccccc1)c1ccco1` was tested. Which inhibition did it give?
A: 8%

Q: `O=C(CSc1nc2ccccc2s1)Nc1ccc(F)c([N+](=O)[O-])c1` was tested. Which inhibition did it give?
A: 2%

Q: Which inhibition does the source give for `O=C(COc1ccc(Cl)cc1Cl)n1cc([N+](=O)[O-])cn1` here?
A: 6%

Q: For `Cc1ccc2oc(-c3ccc(C)c(NC(=O)COc4ccccc4C)c3)nc2c1`, which inhibition is on record?
A: 44%

Q: For `Cc1ccc(-c2nc3cc(NC(=O)c4ccc([N+](=O)[O-])o4)ccc3o2)cc1Br`, which inhibition is on record?
A: 54% (active)

Q: Which inhibition does the source give for `COc1ccc(/C=C2/SC(=S)NC2=O)cc1I` here?
A: 39%

Q: Which inhibition does the source give for `Cc1ccc2nc(-c3ccc(NC(=O)Cc4ccccc4)cc3)sc2c1` here?
A: 52% (active)

Q: Which inhibition does the source give for `CCN(CC)c1ccc(/C=N/Nc2nc(-c3cc4cccc(OC)c4oc3=O)cs2)c(O)c1` here?
A: 53% (active)

Q: Which inhibition does the source give for `COc1cc(NC(=S)NC(=O)c2cccc(Cl)c2)ccc1NC(=O)c1cc2ccccc2o1` here?
A: 11%

Q: How did the inhibition turn out when `Cc1c(Cl)c(=O)oc2cc(OCC(=O)c3ccc(Cl)cc3)ccc12` was run?
A: 50% (active)

Q: With `COc1cc(/C=C2\SC(=S)NC2=O)cc(Br)c1OC(=O)c1ccccc1` as the compound, how does the inhibition read?
A: 58% (active)

Q: How did the inhibition turn out when `CCOC(=O)C1=C(O)/C(=C/c2ccc(O)c(OCC)c2)SC1=Nc1ccccc1` was run?
A: 20%

Q: How did the inhibition turn out when `CCOC(=O)c1c(NC(=O)Cc2cccs2)sc(C(=O)Nc2cc(C(F)(F)F)ccc2Cl)c1C` was run?
A: 16%

Q: With `COC(=O)c1ccc(CSc2nnc(CCCN3C(=O)c4cccc5cccc(c45)C3=O)n2-c2ccccc2)cc1` as the compound, how does the inhibition read?
A: 15%

Q: Which inhibition does the source give for `Cc1cc([N+](=O)[O-])ccc1-c1ccc(C(=O)Nc2ccc3oc(-c4ccccc4)nc3c2)o1` here?
A: 15%

Q: `CN1c2ccccc2-c2ccccc2C12C=Cc1cc(Br)cc(Br)c1O2` (centres undefined) was tested. Which inhibition did it give?
A: 17%

Q: For `Oc1c(Br)cc(Br)cc1/C=N/Nc1nnc2c(n1)[nH]c1ccccc12`, which inhibition is on record?
A: 2%

Q: For `COc1ccc(/C=C\C(=O)Nc2ccc3oc(-c4cccnc4)nc3c2)cc1`, which inhibition is on record?
A: 7%

Q: For `CN(C)c1ccc(/C=C2\C(=O)N(c3nc(-c4ccc(Cl)cc4)cs3)N=C2c2ccccc2)cc1`, which inhibition is on record?
A: 37%

Q: `CCOc1ccc(N(CC(=O)Nc2ccc(C)c(Cl)c2)S(C)(=O)=O)cc1` was tested. Which inhibition did it give?
A: 56% (active)

Q: `O=C(Nc1nc2ccc3ccccc3c2s1)c1cccc(Cl)c1` was tested. Which inhibition did it give?
A: 5%

Q: `O=C1S/C(=C/c2ccccc2)C(=O)N1CNc1ccc(I)cc1` was tested. Which inhibition did it give?
A: 3%

Q: `CCOc1ccc(OCCCCOc2ccccc2C)cc1` was tested. Which inhibition did it give?
A: 18%

Q: For `COc1cccc2c1NC(c1ccc([N+](=O)[O-])cc1)C1CC=CC21` (centres undefined), which inhibition is on record?
A: 51% (active)

Q: How did the inhibition turn out when `COc1ccc(Nc2nc(-c3cc4cc(OC)ccc4oc3=O)cs2)cc1` was run?
A: 13%

Q: How did the inhibition turn out when `CCOC(=O)c1c(NC(=O)c2cc(OC)c(OC)c(OC)c2)sc(C(=O)Nc2ccc(OC)cc2OC)c1C` was run?
A: 15%

Q: With `O=C(Nc1ccc(S(=O)(=O)N2CCCCCC2)cc1)c1ccc(Cl)cc1Cl` as the compound, how does the inhibition read?
A: 8%

Q: `Cc1ccc(C)n1-c1ccc(C(=O)O)c(Cl)c1` was tested. Which inhibition did it give?
A: 16%

Q: For `CCc1ccccc1NC(=O)C(=O)NCCCOC`, which inhibition is on record?
A: 14%

Q: `COc1ccc(/C=C2\C(=O)NC(=O)N(c3ccccc3)C2=O)cc1I` was tested. Which inhibition did it give?
A: 39%

Q: For `COc1ccc(C(=O)Nc2ccc3nn(-c4ccc(C)c(Cl)c4)nc3c2)cc1[N+](=O)[O-]`, which inhibition is on record?
A: 53% (active)

Q: How did the inhibition turn out when `CCc1c(C#N)c(N)nc(SCC(=O)c2ccc(Cl)c(Cl)c2)c1C#N` was run?
A: 14%

Q: `Cc1cc(OCC(=O)OC(C)C)c2c(-c3ccccc3)cc(=O)oc2c1` was tested. Which inhibition did it give?
A: 20%

Q: Which inhibition does the source give for `Cc1ccc2nc(-c3ccc(NC(=S)NC(=O)c4ccccc4Cl)cc3)sc2c1` here?
A: 8%

Q: How did the inhibition turn out when `COc1ccc(-c2cc(C(=O)NCc3ccco3)c3ccccc3n2)cc1` was run?
A: 14%

Q: How did the inhibition turn out when `COc1ccc(Nc2ccc(N)cc2)cc1` was run?
A: 19%

Q: `Oc1c(Br)cc(/C=N/Nc2nc(N3CCCCC3)nc(N3CCCCC3)n2)c(O)c1Br` was tested. Which inhibition did it give?
A: 29%

Q: For `COc1ccc(CN2CCN(Cc3ccccc3C(F)(F)F)CC2)cc1Br`, which inhibition is on record?
A: 4%

Q: With `COc1cc(/C=N/c2sc3c(c2C#N)CCCC3)cc(Br)c1O` as the compound, how does the inhibition read?
A: 15%

Q: For `C=CCOc1ccc(/C=C2/C(=O)NC(=O)N(c3ccccc3F)C2=O)cc1`, which inhibition is on record?
A: 7%

Q: With `O=C(CSc1nc2ccc(N3C(=O)c4ccccc4C3=O)cc2s1)c1ccc(Cl)cc1` as the compound, how does the inhibition read?
A: 56% (active)

Q: Which inhibition does the source give for `Cc1ccc(S(=O)(=O)/N=C2/C=C(N3CCOCC3)C(=O)c3ccccc32)cc1` here?
A: 5%

Q: For `COc1cc(C(=O)N/C(=C/c2ccc(Br)cc2)C(=O)NC(C)C(=O)O)cc(OC)c1OC` (centres undefined), which inhibition is on record?
A: 3%

Q: Which inhibition does the source give for `COc1ccc(-c2n[nH]c(=S)n2N=Cc2ccc(-c3ccccc3)cc2)cc1` here?
A: 45%

Q: With `O=C(NNc1ccc(F)cc1)C(O)(c1ccccc1)c1ccccc1` as the compound, how does the inhibition read?
A: 2%

Q: How did the inhibition turn out when `O=c1nc(/C=C/c2ccc(-c3ccc(Cl)c([N+](=O)[O-])c3)o2)cc(C(F)(F)F)[nH]1` was run?
A: 54% (active)

Q: For `O=c1[nH]n(-c2ccccc2)c(O)c1/C=C1\C=Nc2ccccc21`, which inhibition is on record?
A: 10%

Q: With `Cc1ccc(N2NC(=O)/C(=C/c3ccc(O)c(O)c3)C2=O)cc1C` as the compound, how does the inhibition read?
A: 52% (active)

Q: Which inhibition does the source give for `CSc1nc(C)c(C(C)=O)cc1C#N` here?
A: 13%

Q: For `O=C(COc1ccc(Cl)cc1Br)Nc1ccc2c(c1)OCCO2`, which inhibition is on record?
A: 36%

Q: Which inhibition does the source give for `Cc1ccc(C(=O)N2N=C(c3ccc(Cl)cc3)CC2(O)C(F)(F)F)o1` (centres undefined) here?
A: 20%

Q: For `COc1ccc(N2C(=O)/C(=C/c3ccc(-c4ccccc4[N+](=O)[O-])o3)SC2=S)cc1`, which inhibition is on record?
A: 26%

Q: Which inhibition does the source give for `Cc1ccc(S(=O)(=O)c2ccc(C)c(S(N)(=O)=O)c2)cc1S(N)(=O)=O` here?
A: 0%

Q: For `O=C(NC(=S)Nc1ccc(-c2nc3ncccc3o2)cc1)c1cccc(F)c1`, which inhibition is on record?
A: 32%

Q: `Oc1c(C=Nc2cccc3nsnc23)cc(Br)c2ccccc12` was tested. Which inhibition did it give?
A: 5%

Q: `Fc1ccccc1COc1cccc(/C=N/Nc2ccccc2)c1` was tested. Which inhibition did it give?
A: 11%

Q: How did the inhibition turn out when `CCOc1ccc(NC(=O)c2ccc([N+](=O)[O-])o2)cc1` was run?
A: 17%

Q: Which inhibition does the source give for `O=C1S/C(=C/c2ccc(O)c(O)c2)C(=O)N1c1ccccc1` here?
A: 60% (active)

Q: `CCOc1ccccc1NC(=O)CSCc1ccc(Cl)cc1Cl` was tested. Which inhibition did it give?
A: 48%

Q: How did the inhibition turn out when `CCN(CC)C(=O)C1CN(S(=O)(=O)c2ccccc2)CCN1S(=O)(=O)c1ccccc1` (centres undefined) was run?
A: 54% (active)

Q: With `O=C(N/N=C/c1ccc(Cl)cc1Cl)c1ccccc1Cl` as the compound, how does the inhibition read?
A: 5%

Q: For `CCOc1cc(/C=C2\C(=O)NC(=O)N(c3ccc(Br)cc3)C2=O)ccc1OCC(=O)O`, which inhibition is on record?
A: 8%

Q: How did the inhibition turn out when `Cc1ccc2cc(C3=C/C(=C/c4cccc(Br)c4)C(=O)O3)ccc2c1` was run?
A: 4%

Q: For `COC(=O)C1=C(C)N(C)C(=O)/C1=C\c1ccco1`, which inhibition is on record?
A: 11%

Q: For `Cn1c(-c2ccc(-c3nc4cnccc4n3C)cc2)nc2cnccc21`, which inhibition is on record?
A: 70% (active)

Q: Which inhibition does the source give for `CCCOC(=O)c1ccc(NC(=O)c2ccc([N+](=O)[O-])o2)cc1` here?
A: 7%

Q: For `O=c1/c(=C/c2ccc(-c3ccccc3)o2)sc2nc3ccccc3n12`, which inhibition is on record?
A: 9%

Q: With `Cc1ccc2oc(-c3ccc(C)c(NC(=O)c4cccc(Cl)c4Cl)c3)nc2c1` as the compound, how does the inhibition read?
A: 54% (active)

Q: Which inhibition does the source give for `Cc1ccc(NC(=O)c2c(NC(=O)C(F)(F)F)sc3c2CCC3)c(C)c1` here?
A: 13%

Q: With `Cc1ccc(/C=C2\SC(=S)N(CCC(=O)Nc3ccc(S(N)(=O)=O)cc3)C2=O)cc1` as the compound, how does the inhibition read?
A: 57% (active)

Q: `CCOc1ccccc1OCCOCCOc1c(C)cc(C)cc1Cl` was tested. Which inhibition did it give?
A: 33%

Q: For `COc1ccc(/C=C/C(=O)c2c(-c3ccccc3)c3cc(Cl)ccc3[nH]c2=O)cc1OC`, which inhibition is on record?
A: 11%

Q: With `COc1cc(NC(=O)c2ccc(Cl)cc2Cl)ccc1NC(=O)c1cc2ccccc2o1` as the compound, how does the inhibition read?
A: 21%

Q: Which inhibition does the source give for `COc1ccc(C2CC(=O)C3=C(C2)NC(C)=C(C(=O)OC2CCCC2)C3c2ccc3c(c2)OCO3)cc1` (centres undefined) here?
A: 3%

Q: How did the inhibition turn out when `CSCCOC(=O)C1=C(C)NC(=O)NC1c1ccc([N+](=O)[O-])cc1` (centres undefined) was run?
A: 22%

Q: `Nc1c(S(=O)(=O)O)cc(S(=O)(=O)O)c2cccc(O)c12` was tested. Which inhibition did it give?
A: 23%

Q: How did the inhibition turn out when `Cc1ccccc1OCCOc1ccccc1/C=c1\sc2nc3ccccc3n2c1=O` was run?
A: 9%

Q: Which inhibition does the source give for `Cc1cc(C)c(N2C(=O)c3ccc(-c4nc5ccccc5c(=O)o4)cc3C2=O)c(C)c1` here?
A: 54% (active)

Q: With `COc1cc(/C=C2\SC(N)=NC2=O)cc(Br)c1OCc1cccc2ccccc12` as the compound, how does the inhibition read?
A: 30%

Q: Which inhibition does the source give for `Cc1ccc(-c2nc3ccccc3s2)cc1NC(=O)COc1ccccc1` here?
A: 10%

Q: With `Cc1cc2nn(-c3ccccc3)nc2cc1N` as the compound, how does the inhibition read?
A: 50% (active)

Q: How did the inhibition turn out when `O=P(O)(OC(c1ccccc1)C(F)(F)F)c1ccccc1` (centres undefined) was run?
A: 2%

Q: With `Cc1ccc(C(C)C)c(OCC(=O)Nc2cccc(Cl)c2C)c1` as the compound, how does the inhibition read?
A: 15%

Q: Which inhibition does the source give for `N#C/C(=C\c1ccc(I)o1)c1ccccc1` here?
A: 41%

Q: `COc1cccc(OCCCCOc2ncnc3ccccc23)c1` was tested. Which inhibition did it give?
A: 10%

Q: How did the inhibition turn out when `CCc1c(C)sc(NC(=O)c2cccc(Br)c2)c1C(=O)OC` was run?
A: 16%

Q: Which inhibition does the source give for `O=C(Nc1ccc(NC(=O)c2ccc(Cl)cc2Cl)c(Cl)c1)c1ccccc1` here?
A: 3%

Q: `O=C(O/N=C/c1ccc([N+](=O)[O-])cc1)c1cccs1` was tested. Which inhibition did it give?
A: 1%

Q: With `O=C(c1ccccc1)c1cc(Cl)cc2c1NC(C(=O)O)C1CC=CC21` (centres undefined) as the compound, how does the inhibition read?
A: 30%

Q: With `Cc1ccccc1CNC(=O)c1ccc(N(C)S(=O)(=O)c2ccccc2)cc1` as the compound, how does the inhibition read?
A: 0%

Q: For `CCOC(=O)C1=C(O)/C(=C/c2ccc(Br)cc2)SC1=Nc1ccccc1`, which inhibition is on record?
A: 5%

Q: Which inhibition does the source give for `Cc1cc(C)c2oc(-c3cccc(NC(=O)Cc4ccc(Cl)cc4)c3)nc2c1` here?
A: 25%

Q: `O=[N+]([O-])c1ccc(Cl)c(S(=O)(=O)Nc2ccccn2)c1` was tested. Which inhibition did it give?
A: 0%

Q: With `C=CCc1cccc2cc(C(=O)Nc3ccc(Cl)c(Cl)c3)c(=O)oc12` as the compound, how does the inhibition read?
A: 62% (active)
